The structures appear in SMILES notation. Inconclusive results are not listed. Where a call stands in place of a potency, no number is given. Activity calls are given as the source filed them. Calls come from the whole dose curve; as a rule, active = well fitted inhibition curve with a large enough effect; inconclusive = small, poorly fitted or top-dose-only effect; inactive = flat fitted curve, though single readings scatter. Bridge positions count the residues as written; N and C are the ends. Square brackets hold non-standard residues; d marks the D form. Peptide text beside a SMILES is read from it. NMeY = CN[CH](Cc1ccc(O)cc1)C(=O)O

The target of this assay is Aldehyde dehydrogenase, mitochondrial (Homo sapiens) (UniProt P05091). The experiment in a line: qHTS for Inhibitors of the Aldehyde Dehydrogenase Family (ALDH2) Primary screen (AID 2061308). Note: nearly all actives have a fitted effect of over 55% in size. The following applies: ALDH2 enzyme inhibition qHTS, 1536-well; series mostly up to 56 µM.
`CC(C)=CCC[C@](C)(O[C@@H]1O[C@H](CO[C@@H]2OC[C@@H](O)[C@H](O)[C@H]2O)[C@@H](O)[C@H](O)[C@H]1O)[C@H]1CC[C@]2(C)[C@@H]1[C@H](O)C[C@@H]1[C@@]3(C)CC[C@H](O[C@@H]4O[C@H](CO)[C@@H](O)[C@H](O)[C@H]4O)C(C)(C)[C@@H]3CC[C@]12C`: the Potency result is “inactive”.
For `CC1(C)CC[C@]2(C(=O)O)[C@H](O)C[C@]3(C)C(=CCC4[C@@]5(C)CC[C@H](O[C@@H]6OC[C@@H](O)[C@H](O)[C@H]6O)[C@@](C)(C(=O)O)C5CC[C@]43C)[C@@H]2C1` (stereo not given in full) the value was “inactive”.
For `CC[C@H](C)/C=C(C)/C=C/C1=CC2=CC(=O)[C@]3(C)OC(=O)[C@@H](C(C)=O)[C@@H]3C2=CO1` the value was “inactive”.
For `CCc1cc(CC[C@]2(C3CCCC3)CC(O)=C(Cc3nc4nc(C)cc(C)n4n3)C(=O)O2)cc(CC)n1` the value was “inactive”; for `C=C1C(=O)OC2/C=C(\CO)CC/C=C(\C=O)CC(OC(=O)CC(C)C)C12` (stereo not given), “inactive”.
Regarding `CC1=C2CC(=O)C(C)CC/C=C(\C)CC2OC1=O` (stereo not given), the Potency entry is “inactive”.
As to `C[C@@H]1O[C@@H](O[C@H]2[C@H](O[C@H]3[C@H](O[C@H]4CC[C@@]5(C)C(CC[C@]6(C)C5CC=C5[C@@H]7CC(C)(C)C[C@@H](O)[C@]7(C)CC[C@]56C)[C@@]4(C)CO)O[C@H](C(=O)O)[C@@H](O)[C@@H]3O)OC[C@H](O)[C@@H]2O)[C@H](O)[C@H](O)[C@H]1O` (stereo not given in full), the Potency entry is “inactive”.
The value for `COC1C2=C(COC2=O)C2(C)CCCC(C)(CO)C2C1OC(=O)c1ccccc1` (stereo not given) was “inactive”.
Turning to `CC1CC(=O)C2=C(CCC3(O)C(O)c4c(O)cccc4C(=O)C23O)C1` (stereo not given), the Potency entry was “inactive”.
For `C=CC1C(O[C@@H]2O[C@H](CO)[C@@H](O)[C@H](O)[C@H]2O)OC=C(C(=O)OC)C1CC(=O)O` (stereo not given in full) the value was “inactive”.
The value for `COc1cc(O)cc(/C=C/c2ccc(O[C@@H]3O[C@H](CO)[C@@H](O)[C@H](O)[C@H]3O)cc2)c1` was “inactive”.
Turning to `Cc1ccc(Nc2nnc(-c3ccc([N+](=O)[O-])cc3)o2)cc1Cl`, the Potency entry is “inactive”.
As to `C=C1C(=O)O[C@@H]2C=C(COC(C)=O)CC/C=C(\CO)CC[C@@H]12`, the Potency result is “inactive”.
The value for `C[C@@H](CC[C@@H]1[C@@]2(C)CCCC(C)(C)C2CC[C@@]1(C)O)CC(=O)O` (stereo not given in full) was “inactive”; that for `C=CC(C)(O)CO[C@@H]1O[C@H](CO)[C@@H](O)[C@H](O)[C@H]1O` (stereo not given in full) was “inactive”; that for `Cc1ccccc1N1CCN(S(=O)(=O)C[C@]23CC[C@H](C[C@@H]2NC(=O)[C@@H](N)CCS(C)(=O)=O)C3(C)C)CC1` was “inactive”.
For `CC(=O)O[C@@H]1C[C@H](O)[C@@]23CO[C@H](O)[C@]1(C)C2C[C@@H](O)[C@]1(C)C3C(=O)[C@H](OC(C)=O)[C@@]2(C)[C@H](c3ccoc3)C[C@H]3O[C@]321` (stereo not given in full) the value was “inactive”; for `COc1cc(-c2ccc(O)cc2)c(OC)c(O)c1C1=CC(=O)OC1CC(=O)O` (stereo not given), “inactive”.
For `C=C1CC23CC1CCC2C12OC(=O)C(C)(C(O)CC1O)C2C3C(=O)O` (stereo not given) the value was “inactive”; for `C[C@@H]1O[C@@H](OC2C(O[C@H]3[C@H](O[C@H]4CC[C@@]5(C)C(CC[C@]6(C)C5CC=C5C7CC(C)(C)CC(O)[C@]7(C)CC[C@]56C)C4(C)C)O[C@H](C(=O)O)[C@@H](O)[C@@H]3O)OC(CO)C(O)C2O)[C@H](O)[C@H](O)[C@H]1O` (stereo not given in full), “inactive”; for `CO[C@H]1O[C@@H]2O[C@]3(C)CC[C@H]4[C@H](C)CC[C@@H]([C@H]1C)[C@@]24OO3`, “inactive”.
Consider `C=C(C)[C@@H]1CC[C@]2(C(=O)O)CC[C@]3(C(=O)O)[C@H](CCC4[C@@]5(C)CCC(=O)C(C)(C)C5CC[C@]43C)C12` (stereo not given in full), for which the Potency entry is “inactive”.
Take `CC(=O)OCC(=O)[C@@]12O[C@@H]1C[C@H]1[C@@H]3CC=C4C[C@@H](O)CC[C@]4(C)[C@H]3CC[C@@]12C`: the Potency entry was “inactive”.
In the case of `CCC[C@@H]1C[C@@H](C(=O)N[C@@H]([C@H]2O[C@H](SC)[C@H](O)[C@@H](O)[C@@H]2O)[C@@H](C)O)N(C)C1`, the Potency entry was “inactive”.
The value for `CC1(C)COC(=O)[C@@H]1O[C@@H]1O[C@H](CO)[C@@H](O)[C@H](O)[C@H]1O` was “inactive”; that for `C=C(CCO)C(=O)OCC1OCC(OC(=O)C(=C)CCO[C@@H]2O[C@H](COC(=O)C(=C)CCO[C@@H]3O[C@H](CO)[C@@H](O)[C@H](O)[C@H]3O)[C@@H](O)[C@H](O)[C@H]2O)C(O)C1O` (stereo not given in full) was “inactive”; that for `C=CC(C)(C)c1[nH]c2ccccc2c1C[C@@H]1NC(=O)[C@H](Cc2c[nH]c3ccccc23)NC1=O` was “inactive”.
The value for `COc1cc(O)c2c(c1)C1(OC2=O)C(C)=CC(=O)C1O` (stereo not given) was “inactive”.
For `CCC(C)C1NC(=O)C2CCCN2C(=O)C(NC(C)=O)C(C)OC(=O)C(Cc2ccc(OC)cc2)N(C)C(=O)C2CCCN2C(=O)C(C(C)C)NC1=O` (stereo not given) (Ac-TPIVP[NMeY](Me); ester 1-C; configuration not given here) the value was “inactive”; for `CC(=O)OC12CC(C)C(OC(=O)c3ccccc3)C1/C=C(/C)C(OC(=O)c1ccccc1)CC(=O)C(C)(C)/C=C/C(C)C2=O` (stereo not given), “inactive”; for `CC(C)C1=CC2C(CC[C@]2(C)O)[C@](C)(O)CC1` (stereo not given in full), “inactive”.
Regarding `COc1cc(C)c(C(=O)OC2C(C)OC(OC3CCC(C)C4C3C=C(C)C3/C(C)=C\CC/C(C)=C/C5(C)C=C(C(=O)O)C(C)CC56OC(=O)/C(=C(\O)C34C)C6=O)C(O)C2O)c(OC)c1` (stereo not given), the Potency entry was “inactive”.
Turning to `CC1CC(=O)C2C(O)(C1)CC(O)C13OC1c1c(O)cccc1C(=O)C23O` (stereo not given), the Potency entry is “inactive”.
Turning to `COc1cc2ncnc(Nc3cccc(I)c3)c2cc1OC`, the Potency result is “inactive”.
For `C=C(C)C1Cc2c(ccc3c2OCC(c2ccc(O)cc2O)C3)O1` (stereo not given) the value was “inactive”; for `CC(C)C(C)C(O)C1CC23CC(=O)C4(O)C(=C2CCC3C1C)C=CC1(O)CC(O)CCC14C` (stereo not given), “inactive”.
The value for `COc1cc(C(CO)CO[C@@H]2O[C@H](CO)[C@@H](O)[C@H](O)[C@H]2O)ccc1O` (stereo not given in full) was “inactive”.
`COc1cc(/C=C/C(=O)OC2CC(OC(C)=O)C(OC(C)=O)C3C2CCC2C(=O)OC(c4ccoc4)CC23C)ccc1O[C@@H]1O[C@H](CO)[C@@H](O)[C@H](O)[C@H]1O` (stereo not given in full): the Potency entry is “inactive”.
For `C/C(=C\CCC(C)(O)c1ccc(C)cc1)C(=O)O` (stereo not given) the value was “inactive”.
The value for `N#Cc1cccc(C(=O)Nc2cc(-c3ccccc3)nn2-c2ccccc2)c1` was “inactive”.
